Source: PubChem (National Center for Advancing Translational Sciences (NCATS))
Giardia kill: Small Molecules that selectively kill Giardia lamblia: qHTS; AID 540267, 2011; actives 0.15% (n = 340,000); Giardia lamblia trophozoite viability; activity change, % at 7.66 µM, hits read low; in the data active = activity change below about -80%; inconclusive = between about -30% and that limit;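 note: parasites exposed to compound for two days anaerobically before the ATP read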
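Luminescence from cellular ATP indicates surviving trophozoites (100 cells/well) following 48 hrs anaerobic compound treatment at 37 deg C; signal develops 15-30 min at room temperature.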
IL-1B inflam inh: qHTS for Inhibitors of Inflammasome Signaling: IL-1-beta AlphaLISA Primary Screen; THP-1 LPS/ATP IL-1B secretion, AlphaLISA, 16 h; active compounds read low; activity change, % at 57.5 µM; actives 4.7% (n = 360,000); AID 743279, 2014; in the data active = activity change below about -50%; inconclusive = mostly about -30% to -49%
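Secreted IL-1B measured by AlphaLISA bead assay after 16 h compound exposure of THP-1 cells; compounds (final up to 57.5 uM) added 1 h before LPS (250 ng/mL) and ATP (1.25 mM) stimulation; lower signal means less secretion.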
TDP1 cell noCPT: qHTS for Inhibitors of human tyrosyl-DNA phosphodiesterase 1 (TDP1): qHTS in cells in absence of CPT. Potency, µM (top dose mostly 46.2 µM), inactives show top-dose activity change, negative = growth inhibition, most hits filed as inhibitors. AID 686978, 2013. actives 15% (n = 420,000). DT40 Tdp1-/- hTDP1 cells, no CPT, ATP luminescence, 48 h; note: potency is the fitted concentration of half-maximal effect; nearly all actives have a fitted effect of over 55% in size
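Luminescent ATP content (CellTiter-Glo) served as the growth readout. Knockout chicken DT40 cells expressing human TDP1 were exposed to compounds without camptothecin for a minimum 48 hr at 37 °C.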
TDP1 cell CPT: qHTS for Inhibitors of human tyrosyl-DNA phosphodiesterase 1 (TDP1): qHTS in cells in presence of CPT; chicken DT40 Tdp1-/-;hTDP1 cells + 20 nM CPT, ATP luminescence, 48 h; Potency, µM (highest dose often 46.2 µM), for inactives: top-dose activity change, negative = growth inhibition, hits mostly inhibitors; actives 12% (n = 420,000); AID 686979, 2013; note: potency is the fitted concentration of half-maximal effect; nearly all actives have a fitted effect of over 55% in size
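Chicken DT40 Tdp1-/- cells stably complemented with human TDP1 were seeded at 400 cells/well in medium containing 20 nM camptothecin, exposed to pin-transferred compounds, and grown at 37 °C for at least 48 hr. Viability was read as ATP luminescence.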
TDP1 inh: qHTS Assay for Inhibitors of Tyrosyl-DNA Phosphodiesterase (TDP1); Potency, µM (titrated, usually from 130 µM), for the others: at the top dose activity change, negative = inhibition, most hits filed as inhibitors; recombinant TDP1, AlphaScreen DNA substrate cleavage; AID 485290, 2010; actives 0.28% (n = 350,000); Tyrosyl-DNA phosphodiesterase 1 (Homo sapiens), Q9NUW8; note: potency is the fitted concentration of half-maximal effect; nearly all actives have a fitted effect of over 40% in size
Target sequence (Q9NUW8 whole entry, looked up): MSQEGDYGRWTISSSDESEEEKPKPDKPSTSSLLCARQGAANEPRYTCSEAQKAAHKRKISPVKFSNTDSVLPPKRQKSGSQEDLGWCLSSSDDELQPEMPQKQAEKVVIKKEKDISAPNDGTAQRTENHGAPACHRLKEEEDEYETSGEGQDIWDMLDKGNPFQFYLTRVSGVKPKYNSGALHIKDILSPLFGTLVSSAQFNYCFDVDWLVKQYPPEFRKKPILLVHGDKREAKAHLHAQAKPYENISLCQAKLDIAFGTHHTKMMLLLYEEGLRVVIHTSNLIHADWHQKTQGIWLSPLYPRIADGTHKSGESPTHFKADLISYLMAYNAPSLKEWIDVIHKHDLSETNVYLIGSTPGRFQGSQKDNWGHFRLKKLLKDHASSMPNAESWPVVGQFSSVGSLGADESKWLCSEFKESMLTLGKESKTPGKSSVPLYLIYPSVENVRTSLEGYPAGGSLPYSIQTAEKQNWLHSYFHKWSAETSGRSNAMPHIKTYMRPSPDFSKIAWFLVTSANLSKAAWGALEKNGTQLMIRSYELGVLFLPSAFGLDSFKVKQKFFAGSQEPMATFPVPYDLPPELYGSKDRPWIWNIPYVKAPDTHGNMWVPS
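Enzyme-compound mixtures sat 15 min at room temperature, followed by a 5 min reaction with 15 nM final substrate and 10 min with AlphaScreen beads. Recombinant human Tdp1 was used at 1 nM final.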
ELG1 DNA repair: qHTS screen for small molecules that inhibit ELG1-dependent DNA repair in human embryonic kidney (HEK293T) cells expressing luciferase-tagged ELG1. HEK293T ELG1-luciferase reporter, luminescence, 16 h; DNA damage induced by 5-fluorouridine. Potency, µM (titrated, usually from 46.1 µM), without a hit: at the highest dose activity change, negative = inhibition, actives largely listed as inhibitors. actives 2.3% (n = 330,000); note: potency is the fitted concentration of half-maximal effect; nearly all actives have a fitted effect of over 55% in size
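HEK293T cells expressing luciferase-tagged ELG1 (2,000/well) received 5-Fluorouridine plus compound or DMSO for 16 hr at 37 °C. Luciferase was read by ONE-Glo luminescence after 30 min at room temperature.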
Starred values were filed as active, the others as inactive; ? = inconclusive; . = not tested or not shown; [ ] = dose if it differs, or a comment. Rows were chosen to be rich in hits. Some 19% of all compounds tested hit in one or more screens of this group. Unless noted, calls come from the whole dose curve; as a rule, active = well fitted curve in the direction sought with a large enough effect; inconclusive = small, poorly fitted or top-dose-only effect, or another doubt; inactive = no such curve, though single readings can be large; an effect the other way counts as inactive or inconclusive. % is set by controls: 0 for no effect and ±100 for the full control effect.

SMILES | Giardia kill | IL-1B inflam inh | TDP1 cell noCPT | TDP1 cell CPT | TDP1 inh | ELG1 DNA repair
O=Cc1c[nH]c2cccc(OCc3ccccc3)c12 | 25 | -79* | 23µM* | ? | 0% | ?
COc1ccc(O)c(-c2[nH]ncc2C(=O)c2ccccc2)c1 | -1 | -10 | -27% | -28% | 6% | 23µM*
COc1ccc(C(=O)C[n+]2cc(Br)cc3ccccc32)cc1[N+](=O)[O-] | 9 | 13 | -9% | 0% | . | -3%
COc1ccc(NC(=O)N[C@H]2CC[C@@H](CC(=O)NC3CCC3)O[C@@H]2CO)cc1 | . | -4 | 3% | 7% | . | .
Cc1cc(=O)[nH]c(N=N/C(=N/Nc2ccccc2C)c2ccccc2)n1 | -23 | 161 | 5.2µM* | 4.6µM* | 9% | ?
Cc1ccc(NS(=O)(=O)c2ccccc2[N+](=O)[O-])cc1C | -1 | 21 | 6% | ? | 0% | -2%
CC(C)(C)OC(=O)NCCCC[C@H](NC(=O)c1[nH]cnc1C(=O)Nc1ccccc1)C(=O)OC(C)(C)C | 2 | ? | 23µM* | 15µM* | 11% | ?
COc1cc(CC(=O)NCCc2ccc(S(N)(=O)=O)cc2)cc(OC)c1OC | 14 | 22 | 3% | -4% | 7% | -5%
COc1ccc(NC(=O)c2cccc(S(=O)(=O)N3CCc4ccccc43)c2)cn1 | -14 | 19 | ? | -19% | 5% | 8.2µM*
CCOC(=O)N1CCC(NC(=O)C2CCN(c3nc(-c4ccc(OC)cc4)no3)CC2)CC1 | 4 | 11 | 4.1µM* | ? | 4% | 8%
CCN1CCN(C(=O)c2ccc3c(c2)N(Cc2ccc(C)cc2)CCS3)CC1 | 37 | -15 | 23µM* | 21µM* | 6% | -15%
O=S(=O)(c1ccccc1)N1CCN(c2nc(-c3cccnc3)nc3ccccc23)CC1 | 18 | 43 | 21µM* | ? | 7% | ?
Cc1ccc(C(=O)NCC2CCCO2)cc1S(=O)(=O)N1CCCCC1 (centres undefined) | 8 | 7 | 4% | -1% | 4% | 2%
COc1ccc(F)cc1S(=O)(=O)Nc1cccc(C(=O)O)c1 | 4 | 11 | -1% | -5% | 3% | -3%
Cc1ccc(S(=O)(=O)N2C[C@H]3n4c(=O)ccc(=O)n4C[C@H](OC(=O)NCc4ccccc4F)[C@@]3(O)C2)cc1 | . | -108* | 21µM* | ? | . | .
COc1cccc(C(=O)NC(c2ccc(Cl)cc2)c2cc(Cl)c3cccnc3c2O)c1 (centres undefined) | . | . | 5.8µM* | 8.2µM* | 9% | .
CC(=O)Nc1ccc(S(=O)(=O)N2CCN(Cc3cccc([N+](=O)[O-])c3)CC2)cc1 | 0 | -2 | 23µM* | ? | -6% | ?
CCOc1ccc(S(=O)(=O)N(CC)CC(=O)NCc2cccnc2)cc1 | 40 | 22 | -9% | -5% | 10% | 2%
Cc1ccc(C(=O)N2CCOc3ccc(CN4CCN(Cc5ccccn5)CC4)cc3C2)cc1 | . | . | -22% | -1%[9.04 µM] | . | .
COc1cccc(-c2nnc3sc(C4CCCCC4)nn23)c1 | -18 | -93* | 21µM* | 18µM* | 4% | 4.6µM*
CCOc1ccc(NC(=O)Cn2cc(C(=O)c3ccc(F)cc3)c(=O)c3cc4c(cc32)OCO4)cc1 | . | . | -27% | -28% | 1% | .
Cc1cc(C)cc(NC(=O)CC23CC4CC(C2)CC(n2nnc(C)n2)(C4)C3)c1 | -11 | -75* | -13% | ? | 1% | ?
Cc1c(Cl)ccc2c(C(O)CBr)cc(-c3ccccc3)nc12 (centres undefined) | 2 | -86* | 16µM* | ? | . | .
N#C/C(=C/c1ccc(-c2ccc(S(=O)(=O)N3CCOCC3)cc2)o1)C(=O)NC1CC1 | -25 | ? | 15µM* | -107% | . | .
COc1cccc(N/C=C(\C#N)c2ccc(OCCCF)cc2)c1 | 4 | -52* | ? | 18µM* | 7% | 21%
SMILES | Giardia kill | IL-1B inflam inh | TDP1 cell noCPT | TDP1 cell CPT | TDP1 inh | ELG1 DNA repair
Cc1cccc(C(=O)NCc2nc3ccccc3n2Cc2ccccc2Cl)c1 | . | . | ? | ? | -3% | .
COCC(=O)Nc1cc(C(=O)N2CCc3sccc3C2)c2c(c1)nc(-c1ccncc1)n2C | . | . | -1% | 3% | . | .
Cc1cc2nn(-c3ccc(F)cc3)nc2cc1NC(=O)c1cc(Cl)ccc1Cl | . | . | -25% | ? | 1% | .
O=C(Cn1nnc2ccccc21)Nc1ccc(Cl)cn1 | -10 | 0 | 5% | 0% | 1% | ?
c1cncc(-c2nnc3sc(C4CCCCC4)nn23)c1 | -6 | -21 | ? | -20% | 0% | -1%
O=C1CCCc2ccccc2N1Cc1cccc(Cl)c1 | -8 | 3 | 9.2µM* | ? | -4% | -2%
OCCNc1c2ccccc2nc2ccccc12 | 15 | -8 | 10µM* | 13µM* | 5% | 21µM*
COC(=O)c1cnc(Nc2nc(C(N)c3ccccc3Cl)cs2)nc1C(F)(F)F (centres undefined) | . | -6 | 26µM* | ? | . | .
CC(=O)NC(c1ccccc1)c1nc(-c2cccc(F)c2)cs1 (centres undefined) | . | -21 | ? | ? | . | .
CCn1cc(S(=O)(=O)c2ccccc2)c(=O)c2cc(C)ccc21 | . | . | -5% | -6% | 9% | .
Cc1cccc(OCCn2nnc3ccccc32)c1C | 19 | -12 | ? | ? | . | ?
